This note sets out measurements from the supplement of paper PMC9925115.

The structures appear in SMILES notation. “And” between values parts separate entries of the source, which are not always exact repeats. Equal entries are not always repeated. Structures can show the parent of a compound that is named as a salt.

This test relates to FLX1 + dox-induced PRKAR1A G325D. In words: difference in log2 fold change of viability vs plate median (dox-induced PRKAR1A G325D minus uninduced); higher = compound less effective when PKA is inhibited. The note with it: concentration: not stated (2 or 5 uM); 5 days. As for the experimental part: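 For each plate a log2 fold change vs the plate median was derived, and the values without dox were subtracted from those with dox, averaged over three biological replicates.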
For `CCOc1cc2ncc(C#N)c(Nc3ccc(F)c(Cl)c3)c2cc1NC(=O)/C=C/CN(C)C` [Pelitinib (EKB-569)], the “difference in log2 fold change of viability” value (“difference in log2 fold change” below) is 0.0327.

On to `CN1CCN(c2nc(C3=C(c4c[nH]c5ccccc45)C(=O)NC3=O)c3ccccc3n2)CC1` [Sotrastaurin], for which the “difference in log2 fold change” value is -0.157.

Turning to `Cc1c(NC(=O)OC[C@@H]2COCCN2)cn2ncnc(Nc3ccc4c(cnn4Cc4cccc(F)c4)c3)c12`, the “difference in log2 fold change” value is -0.034.

Consider `COc1ccc(CNC(=O)Nc2ncc([N+](=O)[O-])s2)cc1`, for which the “difference in log2 fold change” value was 0.288.

Turning to `CNC(=O)c1ccc(C)c(-n2c(C)cc(OCc3ccc(F)cc3F)c(Br)c2=O)c1`, the “difference in log2 fold change” value came out at 0.455.

With `COC(=O)c1ccc2c(c1)NC(=O)/C2=C(\Nc1ccc(N(C)C(=O)CN2CCN(C)CC2)cc1)c1ccccc1` [Nintedanib (BIBF 1120)], the “difference in log2 fold change” value is -4.27.

Regarding `CN(C[C@@H]1COCCO1)S(=O)(=O)Nc1ccc2ccc3ncc(-c4cnn(C)c4)cc3c(=O)c2c1`, the “difference in log2 fold change” value was -0.247.

As to `O=C1NC(=O)C(c2cnc3ccccn23)=C1c1cn2c3c(cc(F)cc13)CN(C(=O)N1CCCCC1)CC2`, the “difference in log2 fold change” value was 0.116.

On to `C=CCc1ccc(O)c(-c2ccc(O)c(CC=C)c2)c1` [Honokiol], for which the “difference in log2 fold change” value is -1.37.

With `CN1CCN(c2ccc(Nc3cc(-c4cccc(-n5ccc6cc(C7CC7)cc(F)c6c5=O)c4CO)cn(C)c3=O)nc2)CC1`, the “difference in log2 fold change” value was -0.059.

Turning to `O=C(c1cccc(Cl)c1F)N1CCN(Cc2cccc(Nc3nccs3)n2)CC1`, the “difference in log2 fold change” value was -0.738.

For the compound `Nc1ncnc2c1c(-c1cnc3[nH]ccc3c1)nn2C1CCCC1`, the “difference in log2 fold change” value is 0.363.

Consider `CCS(=O)(=O)c1cccc(-c2cc(C(=O)NC3CCN(C)CC3)c(C)c3[nH]c4ncc(C)cc4c23)c1`, for which the “difference in log2 fold change” value was -0.102.

With `Cc1cc(Nc2nc(N[C@@H](C)c3ccc(F)cc3)c(C#N)cc2F)n[nH]1`, the “difference in log2 fold change” value was -0.0432.

`Cc1cnc(-c2cnc(NCCNc3ccc(C#N)cn3)nc2-c2ccc(Cl)cc2Cl)[nH]1`: the “difference in log2 fold change” value was -0.0854 and -0.119.

Turning to `CNC(=O)c1cc(Oc2ccc(NC(=O)Nc3ccc(Cl)c(C(F)(F)F)c3)cc2)ccn1` [Sorafenib], the “difference in log2 fold change” value worked out at 0.0478.

As for `CCC[C@H](NC(=O)/C(C#N)=C/c1cccc(Br)n1)c1ccccc1` [Degrasyn (WP1130)], the “difference in log2 fold change” value came to 0.135.

On to `CNC(=O)Nc1ccc(-c2nc(N3CC4CCC(C3)O4)c3cnn(C4CCC5(CC4)OCCO5)c3n2)cc1`, for which the “difference in log2 fold change” value was 1.48.

For the compound `CCN1CCN(Cc2ccc(C(=O)Nc3ccc(C)c(Oc4ccc5c(c4)CC(=O)N5)c3)cc2C(F)(F)F)CC1`, the “difference in log2 fold change” value was -0.078.

`Cc1ccc(F)c(NC(=O)Nc2ccc(-c3cccc4[nH]nc(N)c34)cc2)c1` [Linifanib (ABT-869)]: the “difference in log2 fold change” value came to 0.386.

As for `CC(C)CC(=O)Nc1n[nH]c2c1CN(C(=O)C1CCN(C)CC1)C2(C)C`, the “difference in log2 fold change” value came to 0.243.

As for `OCCn1cc(-c2cnc3nnn(Cc4ccc5ncccc5c4)c3n2)cn1`, the “difference in log2 fold change” value was -0.172.

For `Cc1ccc(NC(=O)c2ccc(CN3CCN(C)CC3)cc2)cc1Nc1nccc(-c2cccnc2)n1` [Imatinib Mesylate (STI571)], the “difference in log2 fold change” value worked out at 0.343.

Regarding `NC1(c2ccc(-c3nc4ccn5c(=O)[nH]nc5c4cc3-c3ccccc3)cc2)CCC1`, the “difference in log2 fold change” value turned out to be 0.0391.

For `CC1(C)CNc2cc(NC(=O)c3cccnc3NCc3ccncc3)ccc21` [Motesanib Diphosphate (AMG-706)], the “difference in log2 fold change” value was determined as 0.326.

As for `Nc1cc(C(F)(F)F)c(-c2cc(N3CCOCC3)nc(N3CCOCC3)n2)cn1` [Buparlisib (BKM120, NVP-BKM120)], the “difference in log2 fold change” value came out at 0.841.

Consider `CO[C@@H](C(=O)N1Cc2[nH]nc(NC(=O)c3ccc(N4CCN(C)CC4)cc3)c2C1)c1ccccc1`, for which the “difference in log2 fold change” value came to 0.428.

As to `FC(F)c1nc2ccccc2n1-c1nc(N2CCOCC2)nc(N2CCOCC2)n1`, the “difference in log2 fold change” value is 0.435.

With `Nc1nc(N)c(N=O)c(OCC2CCCCC2)n1`, the “difference in log2 fold change” value was -0.216.

Turning to `Cc1cc(N2CCOCC2)cc2[nH]c(-c3c(NC[C@@H](O)c4cccc(Cl)c4)cc[nH]c3=O)nc12`, the “difference in log2 fold change” value is -1.17.

`COc1ccc(-c2cc3c(C)nc(N)nc3n([C@H]3CC[C@H](OCCO)CC3)c2=O)cn1`: the “difference in log2 fold change” value came to 0.605.

On to `CN(C)CCOc1ccc(-c2nc(-c3ccncc3)c(-c3ccc4c(c3)CC/C4=N\O)[nH]2)cc1`, for which the “difference in log2 fold change” value was -1.73.

Regarding `CS(=O)(=O)CCNCc1ccc(-c2ccc3ncnc(Nc4ccc(OCc5cccc(F)c5)c(Cl)c4)c3c2)o1` [Lapatinib], the “difference in log2 fold change” value amounted to 0.129.

In the case of `O=S(=O)(NCCNC/C=C/c1ccc(Br)cc1)c1cccc2cnccc12`, the “difference in log2 fold change” value was -0.243.

For `CNC(=O)c1ccccc1Sc1ccc2c(/C=C/c3ccccn3)n[nH]c2c1` [Axitinib], the “difference in log2 fold change” value is -0.125.

In the case of `C=CC(=O)Nc1ccc2ncnc(Nc3ccc(OCc4cccc(F)c4)c(Cl)c3)c2c1`, the “difference in log2 fold change” value is -0.53.

Take `O=c1c(-c2ccc(O)cc2)coc2cc(O)cc(O)c12` [Genistein]: the “difference in log2 fold change” value stood at 0.126.

For the compound `COc1ccc(F)c(F)c1C(=O)c1cnc(NC2CCN(S(C)(=O)=O)CC2)nc1N`, the “difference in log2 fold change” value was determined as 0.247.

On to `O=C(NC1CCNCC1)c1n[nH]cc1NC(=O)c1c(Cl)cccc1Cl`, for which the “difference in log2 fold change” value worked out at 0.272.

With `CC1=C(C(=O)Nc2cc3cn[nH]c3cc2F)C(c2ccc(C(F)(F)F)cc2)CC(=O)N1` (stereo not given), the “difference in log2 fold change” value is 0.418.
